For some assays here: Results with a measured potency or affinity are listed apart.
Columns and labels:
Set-up in all cases: scale not given: direction of the effect not stated beside the values
[1] = target: Protein translocase subunit SecA (Escherichia coli (strain K12)) (UniProt P10408); assay: Assay to Identify E. coli SecA ATPase Inhibitors; type: functional; conditions: 30 µM
[2] = target: T1, Ubiquitin-activating enzyme e1, putative (Leishmania donovani (strain BPK282A1)) (UniProt E9BSI1); assay: Leishmania donovani Ubiquitin Activating Enzyme (LdE1); type: functional; conditions: 30 µM
T1 sequence (whole entry): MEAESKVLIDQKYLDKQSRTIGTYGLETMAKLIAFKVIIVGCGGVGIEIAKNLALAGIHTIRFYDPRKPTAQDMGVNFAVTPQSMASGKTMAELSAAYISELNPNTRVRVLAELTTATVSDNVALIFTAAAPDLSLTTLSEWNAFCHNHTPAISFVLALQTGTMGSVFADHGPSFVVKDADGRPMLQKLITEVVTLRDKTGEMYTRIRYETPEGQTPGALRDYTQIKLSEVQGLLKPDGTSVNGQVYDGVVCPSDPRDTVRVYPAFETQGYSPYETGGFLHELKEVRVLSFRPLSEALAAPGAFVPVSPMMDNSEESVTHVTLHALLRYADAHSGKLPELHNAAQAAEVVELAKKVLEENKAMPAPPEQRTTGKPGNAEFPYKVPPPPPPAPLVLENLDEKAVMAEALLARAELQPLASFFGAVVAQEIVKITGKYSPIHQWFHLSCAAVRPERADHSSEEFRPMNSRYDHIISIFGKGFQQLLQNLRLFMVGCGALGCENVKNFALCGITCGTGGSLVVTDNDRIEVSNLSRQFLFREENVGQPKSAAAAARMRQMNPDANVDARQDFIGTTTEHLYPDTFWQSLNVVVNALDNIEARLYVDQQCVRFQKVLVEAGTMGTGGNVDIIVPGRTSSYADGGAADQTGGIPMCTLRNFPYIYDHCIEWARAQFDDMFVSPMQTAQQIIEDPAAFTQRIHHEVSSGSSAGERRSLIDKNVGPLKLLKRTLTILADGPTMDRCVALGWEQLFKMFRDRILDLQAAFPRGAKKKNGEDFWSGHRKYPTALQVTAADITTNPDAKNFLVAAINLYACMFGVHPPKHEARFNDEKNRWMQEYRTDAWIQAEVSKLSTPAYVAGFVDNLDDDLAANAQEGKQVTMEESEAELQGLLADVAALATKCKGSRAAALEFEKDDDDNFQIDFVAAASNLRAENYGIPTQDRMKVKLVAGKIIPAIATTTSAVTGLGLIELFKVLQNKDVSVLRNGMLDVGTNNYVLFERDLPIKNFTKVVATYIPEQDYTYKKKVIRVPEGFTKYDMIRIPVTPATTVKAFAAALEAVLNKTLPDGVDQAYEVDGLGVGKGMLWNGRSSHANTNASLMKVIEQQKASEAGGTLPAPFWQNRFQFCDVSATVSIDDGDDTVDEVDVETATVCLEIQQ

[3] = target: T2, Aspartate--tRNA(Asp/Asn) ligase (Mycobacterium tuberculosis (strain ATCC 25618 / H37Rv)) (UniProt P9WFW3); assay: Assay for Asp RNA synthetase-1 from Mycobacterium tuberculosis; type: functional; conditions: 30 µM; note: in the data most compounds retested in dose-response had high values
T2 sequence (whole entry): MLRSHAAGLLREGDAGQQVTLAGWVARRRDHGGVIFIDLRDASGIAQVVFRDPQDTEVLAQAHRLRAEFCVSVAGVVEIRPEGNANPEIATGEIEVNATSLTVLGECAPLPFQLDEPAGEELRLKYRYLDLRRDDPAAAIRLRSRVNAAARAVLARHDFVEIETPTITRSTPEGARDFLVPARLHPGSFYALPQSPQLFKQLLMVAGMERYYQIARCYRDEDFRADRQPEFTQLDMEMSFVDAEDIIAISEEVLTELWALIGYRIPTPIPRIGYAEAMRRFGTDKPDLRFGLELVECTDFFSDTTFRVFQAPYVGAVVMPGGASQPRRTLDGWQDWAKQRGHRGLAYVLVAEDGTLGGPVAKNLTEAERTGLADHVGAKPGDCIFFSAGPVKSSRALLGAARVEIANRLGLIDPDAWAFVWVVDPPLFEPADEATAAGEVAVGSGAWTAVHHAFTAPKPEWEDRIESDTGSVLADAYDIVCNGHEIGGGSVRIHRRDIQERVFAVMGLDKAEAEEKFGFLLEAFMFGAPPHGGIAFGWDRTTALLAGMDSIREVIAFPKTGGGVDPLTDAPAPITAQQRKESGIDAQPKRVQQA

[4] = target: AMP-activated protein kinase, AMPK (Homo sapiens) (UniProt P54646+O43741+P54619+Q9UGJ0+Q9Y478+Q13131+Q9UGI9); assay: AMP-dependent Kinase enzyme assay. An in vitro enzyme assay that detects ADP turnover that is directly proportional to AMPK activity. This uses naive AMPK that is activated during the assay with MK-8722; type: functional; conditions: 30 µM
[5] = target: Sialic acid-binding Ig-like lectin 9 (Homo sapiens) (UniProt Q9Y336); assay: Hs-Siglec9 ALPHAscreen SOP 20170721; conditions: 10 µM
Sequence of Sialic acid-binding Ig-like lectin 9 (Homo sapiens) (Q9Y336 whole entry): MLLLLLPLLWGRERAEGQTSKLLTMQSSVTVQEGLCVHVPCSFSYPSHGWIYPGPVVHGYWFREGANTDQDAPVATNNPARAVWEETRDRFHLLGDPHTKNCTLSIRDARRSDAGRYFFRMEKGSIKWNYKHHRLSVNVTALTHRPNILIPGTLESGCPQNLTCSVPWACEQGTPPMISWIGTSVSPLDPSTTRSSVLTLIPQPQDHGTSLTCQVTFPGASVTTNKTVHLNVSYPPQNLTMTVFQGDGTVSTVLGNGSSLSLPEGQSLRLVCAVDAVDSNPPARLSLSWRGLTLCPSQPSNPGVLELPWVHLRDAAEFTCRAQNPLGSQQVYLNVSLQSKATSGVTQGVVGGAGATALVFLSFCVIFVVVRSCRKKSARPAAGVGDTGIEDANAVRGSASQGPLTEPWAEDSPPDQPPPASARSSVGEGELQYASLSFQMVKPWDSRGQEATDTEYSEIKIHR

Trypanosoma cruzi = assay: Trypanosoma cruzi phosphomannomutase and mannose-1-phosphate guanylyltransferase assay; type: functional; conditions: 10 µM
[6] = target: T3, Arginase-2, mitochondrial (Homo sapiens) (UniProt P78540); assay: in vitro enzyme assay to detect the production of urea directly proportional to the activity of Arginase II; type: functional; conditions: 33.3 µM; note: in the data most compounds retested in dose-response had high values
T3 sequence (whole entry): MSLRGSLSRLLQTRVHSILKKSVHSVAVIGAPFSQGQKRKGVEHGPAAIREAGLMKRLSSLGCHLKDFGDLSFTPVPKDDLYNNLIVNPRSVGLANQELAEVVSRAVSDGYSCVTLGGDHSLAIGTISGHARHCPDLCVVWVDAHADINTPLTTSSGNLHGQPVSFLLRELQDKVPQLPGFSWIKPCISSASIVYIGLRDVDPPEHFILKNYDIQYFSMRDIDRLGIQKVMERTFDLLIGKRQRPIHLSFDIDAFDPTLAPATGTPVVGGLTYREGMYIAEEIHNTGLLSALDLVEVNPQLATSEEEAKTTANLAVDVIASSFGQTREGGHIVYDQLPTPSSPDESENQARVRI

[7] = target: T4, Proteasome subunit beta (Trypanosoma cruzi) (UniProt O96673); assay: Trypanosoma cruzi proteasome chymotrypsin-like activity (TcProtChymo) assay.; note: in the data most compounds retested in dose-response had high values; type: functional; conditions: 9.37 µM
T4 sequence (whole entry): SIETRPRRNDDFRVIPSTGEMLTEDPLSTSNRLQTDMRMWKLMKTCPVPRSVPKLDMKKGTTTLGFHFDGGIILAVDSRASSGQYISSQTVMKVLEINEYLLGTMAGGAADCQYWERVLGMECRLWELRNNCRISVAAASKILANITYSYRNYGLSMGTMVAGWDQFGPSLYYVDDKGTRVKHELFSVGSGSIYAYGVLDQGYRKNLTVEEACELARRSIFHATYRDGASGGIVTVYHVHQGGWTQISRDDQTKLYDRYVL

Homo sapiens = species: Homo sapiens; assay: To identify inhibition of the IFN signalling (Jak-Stat) pathway via expression of an eGFP reporter gene under the control of an IFN-stimulated response element (ISRE) containing MxA promoter.; type: functional; conditions: 30 µM
[8] = target: Shiga toxin 2 (Escherichia coli O157:H7) (UniProt P09385+P09386); assay: E. coli 0.157:H7 Shiga Toxin SOP - stx2 screening assay; type: functional; conditions: 30 µM
[9] = target: T5, Tyrosyl-tRNA synthetase, putative (Trypanosoma cruzi (strain CL Brener)) (UniProt Q4DSP6); assay: Trypanosoma cruzi tyrosyl tRNA synthetase (TcYRS) _High Tyrosine SOP; type: functional; conditions: 30 µM; note: in the data most compounds retested in dose-response had high values
T5 sequence (whole entry): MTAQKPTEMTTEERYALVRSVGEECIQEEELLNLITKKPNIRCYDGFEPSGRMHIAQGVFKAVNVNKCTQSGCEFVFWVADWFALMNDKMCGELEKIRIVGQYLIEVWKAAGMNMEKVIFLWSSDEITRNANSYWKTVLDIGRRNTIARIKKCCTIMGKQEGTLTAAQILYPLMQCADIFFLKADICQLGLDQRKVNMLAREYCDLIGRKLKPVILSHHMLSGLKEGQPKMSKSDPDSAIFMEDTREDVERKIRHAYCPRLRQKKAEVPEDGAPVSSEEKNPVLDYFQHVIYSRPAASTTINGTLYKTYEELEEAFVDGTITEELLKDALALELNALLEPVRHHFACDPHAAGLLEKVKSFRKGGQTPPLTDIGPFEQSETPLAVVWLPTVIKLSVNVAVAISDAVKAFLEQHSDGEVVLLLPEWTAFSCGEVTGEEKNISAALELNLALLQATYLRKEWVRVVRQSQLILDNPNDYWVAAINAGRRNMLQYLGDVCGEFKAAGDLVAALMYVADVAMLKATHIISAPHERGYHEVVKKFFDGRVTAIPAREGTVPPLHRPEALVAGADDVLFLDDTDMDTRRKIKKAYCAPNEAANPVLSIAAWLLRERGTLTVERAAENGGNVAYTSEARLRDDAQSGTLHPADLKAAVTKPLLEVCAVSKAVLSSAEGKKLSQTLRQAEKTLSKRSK

[10] = target: T5, Tyrosyl-tRNA synthetase, putative (Trypanosoma cruzi (strain CL Brener)); assay: Trypanosoma cruzi tyrosyl tRNA synthetase (TcYRS) SOP; type: functional; conditions: 30 µM
[11] = target: Chromo domain-containing protein 1 (Saccharomyces cerevisiae (strain ATCC 204508 / S288c) (Baker's yeast)) (UniProt P32657); assay: ScCHD-1 Enzyme Inhibition Assay; type: functional; conditions: 30 µM; note: in the data most compounds retested in dose-response had high values
Sequence of Chromo domain-containing protein 1 (Saccharomyces cerevisiae (strain ATCC 204508 / S288c) (Baker's yeast)) (P32657 whole entry, the tested form may be a part): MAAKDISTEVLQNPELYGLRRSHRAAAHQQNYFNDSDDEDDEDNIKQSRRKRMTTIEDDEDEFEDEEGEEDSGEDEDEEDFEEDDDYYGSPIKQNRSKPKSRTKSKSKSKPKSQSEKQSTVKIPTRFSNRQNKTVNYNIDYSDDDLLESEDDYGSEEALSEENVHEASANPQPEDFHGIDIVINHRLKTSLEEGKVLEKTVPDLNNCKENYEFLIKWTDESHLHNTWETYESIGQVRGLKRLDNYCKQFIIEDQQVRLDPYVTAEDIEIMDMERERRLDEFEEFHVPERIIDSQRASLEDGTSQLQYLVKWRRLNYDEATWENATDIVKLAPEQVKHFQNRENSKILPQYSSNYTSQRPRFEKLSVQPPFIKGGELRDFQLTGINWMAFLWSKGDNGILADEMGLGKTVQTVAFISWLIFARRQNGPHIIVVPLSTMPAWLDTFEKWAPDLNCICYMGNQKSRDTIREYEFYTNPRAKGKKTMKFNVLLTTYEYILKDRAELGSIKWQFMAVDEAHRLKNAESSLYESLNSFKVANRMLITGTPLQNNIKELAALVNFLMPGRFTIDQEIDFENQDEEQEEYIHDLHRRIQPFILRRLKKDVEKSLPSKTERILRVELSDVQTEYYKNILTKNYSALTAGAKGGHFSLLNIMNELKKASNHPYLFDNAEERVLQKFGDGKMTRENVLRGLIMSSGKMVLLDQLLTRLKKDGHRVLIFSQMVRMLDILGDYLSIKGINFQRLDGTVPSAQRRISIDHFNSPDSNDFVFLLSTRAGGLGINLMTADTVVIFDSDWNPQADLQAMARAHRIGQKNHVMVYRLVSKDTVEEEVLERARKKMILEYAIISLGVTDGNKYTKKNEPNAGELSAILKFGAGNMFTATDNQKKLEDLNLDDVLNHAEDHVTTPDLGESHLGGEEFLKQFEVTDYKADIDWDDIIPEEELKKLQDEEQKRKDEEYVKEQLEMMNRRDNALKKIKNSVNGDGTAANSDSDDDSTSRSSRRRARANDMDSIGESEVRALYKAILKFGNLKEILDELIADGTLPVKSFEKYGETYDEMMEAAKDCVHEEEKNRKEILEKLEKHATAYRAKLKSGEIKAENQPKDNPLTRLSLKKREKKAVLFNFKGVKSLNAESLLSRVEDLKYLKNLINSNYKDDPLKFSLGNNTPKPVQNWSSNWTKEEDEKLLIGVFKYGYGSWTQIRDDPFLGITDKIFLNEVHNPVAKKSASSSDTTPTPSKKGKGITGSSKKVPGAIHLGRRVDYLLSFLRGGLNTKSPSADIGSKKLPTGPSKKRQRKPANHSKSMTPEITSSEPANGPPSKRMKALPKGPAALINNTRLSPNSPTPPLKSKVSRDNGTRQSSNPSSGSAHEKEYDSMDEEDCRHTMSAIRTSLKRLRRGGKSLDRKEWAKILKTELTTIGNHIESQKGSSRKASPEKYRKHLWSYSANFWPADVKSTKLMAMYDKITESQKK

Sequence of Protein translocase subunit SecA (Escherichia coli (strain K12)) (P10408 whole entry): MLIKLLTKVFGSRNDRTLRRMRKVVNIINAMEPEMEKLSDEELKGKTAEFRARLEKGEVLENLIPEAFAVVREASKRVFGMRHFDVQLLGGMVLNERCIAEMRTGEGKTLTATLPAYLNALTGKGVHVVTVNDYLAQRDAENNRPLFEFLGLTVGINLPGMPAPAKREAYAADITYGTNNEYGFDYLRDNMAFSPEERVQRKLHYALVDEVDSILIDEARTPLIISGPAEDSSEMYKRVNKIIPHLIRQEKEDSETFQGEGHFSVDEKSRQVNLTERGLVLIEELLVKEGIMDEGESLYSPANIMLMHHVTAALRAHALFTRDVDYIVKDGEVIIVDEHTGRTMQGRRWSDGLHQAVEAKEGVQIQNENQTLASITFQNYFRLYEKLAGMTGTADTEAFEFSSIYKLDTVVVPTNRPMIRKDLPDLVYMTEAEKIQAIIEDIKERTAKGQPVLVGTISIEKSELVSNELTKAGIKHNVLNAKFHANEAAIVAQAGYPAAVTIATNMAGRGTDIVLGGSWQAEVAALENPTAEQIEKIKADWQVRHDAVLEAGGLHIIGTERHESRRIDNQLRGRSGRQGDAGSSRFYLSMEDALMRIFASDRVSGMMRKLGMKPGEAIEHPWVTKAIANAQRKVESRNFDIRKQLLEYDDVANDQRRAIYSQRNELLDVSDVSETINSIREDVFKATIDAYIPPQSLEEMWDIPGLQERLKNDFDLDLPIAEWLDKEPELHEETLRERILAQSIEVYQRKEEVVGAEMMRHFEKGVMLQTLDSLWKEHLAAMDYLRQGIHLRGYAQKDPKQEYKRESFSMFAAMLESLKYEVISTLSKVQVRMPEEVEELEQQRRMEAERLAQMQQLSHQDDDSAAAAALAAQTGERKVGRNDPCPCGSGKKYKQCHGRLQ

SMILES	Percent Effect [1] [%]	Percent Effect [2] [%]	Percent Effect [3] [%]	Percent Effect [4] [%]	Percent Effect [5] [%]	Percent Effect (Trypanosoma cruzi) [%]	Percent Effect [6] [%]	Percent Effect [7] [%]	Percent Effect (Homo sapiens) [%]	Percent Effect [8] [%]	Percent Effect [9] [%]	Percent Effect [10] [%]	Percent Effect [11] [%]
CN(C)C(=O)CN1CCN(C(=O)Cc2csc(-c3ncccn3)n2)CC1	-3.23	13.2	-1.92	-1.28	12	-3.19	1.92	8.69	23.7	30	5.39	9.76	-7.21
Cn1cc(CN2CC[C@H]3CO[C@H](CNc4ncccn4)[C@H]3C2)cn1	-1.24	13.3	-0.0582	1.6	-7.11	5.02	-57.2	9.4	3.12	-32.2	7.29	22.5	-6.99
c1cncc(N2CCOCC3(CCCN(Cc4cccs4)C3)C2)c1 (stereo not given)	-5.18	13.5	2.95	5.95	-1.9	-0.293	2.23	10.3	4.59	14.1	8.65	15.4	-1.37
CN(C)[C@@H]1CCN(C(=O)Cc2ccc(F)cc2)[C@H]1Cc1cnn(C)c1	-0.511	13.3	7.04	9.81	-9.25	-4.72	-1.63	12.8	-1.72	-6.42	3.19	6.41	1.98
O=C(C1CC1)N1CCC2(CC1)OCCO2	-2.52	7.89	0.21	-0.0617	-9.69	-4.38	2.37	14.1	14.1	-6.13	0	10.4	-6.58
Cc1oc(-c2ccco2)nc1CC(=O)N1CCN(C2CCC2)CC1	-7.4	7.79	-0.115	-1.25	1.16	1.08	4	12.8	2.52	24.8	0	7.06	-19
Cc1csc(CN2CCC[C@]3(C[C@H](Oc4ccccn4)CO3)C2)n1	0.108	16.4	2.42	-0.448	1.76	3.57	2.4	3.85	21.9	-19.3	3.12	21	-4.03
CCn1cc(CN2CCCN(C(=O)Cc3ccc(C)nc3)CC2)cn1	-6.08	10.4	-1.87	0.798	5.82	6.76	-3.58	5.09	-17.1	1.69	-1.91	9.41	-14.6
CN(CCc1ccc(F)cc1)Cc1nc2c(cnn2C)c(=O)[nH]1	-6.94	21.1	-1.46	-5.8	1.02	2.33	-6.47	14.5	2.88	14.7	10.3	23.5	-6.22
Cc1oc(-c2ccco2)nc1CC(=O)N1CCN(CC(C)(C)O)CC1	-3.06	5.2	0.144	-3.3	5.79	-0.294	5.68	8	22.9	30.6	2.86	9.41	-21.6
CO[C@@H]1CC[C@H]2[C@H]1OCCN2CC1CCOCC1	-7.48	13.5	-1.82	-2.63	10.8	3.91	3.33	8.88	1.72	9.96	4.95	13.4	-4.03
c1cncc(COC[C@H]2CC[C@H]3[C@H](CCN3Cc3cccs3)O2)c1	-1.85	13.3	6.9	3.86	2.88	-0.197	3.5	22.8	3.65	-13.6	7.45	14.1	-5.4
CCOCC(O)CN1CCN(C(=O)Cc2ccc3c(c2)CCO3)CC1 (stereo not given)	1.74	10.5	0.3	2.16	5	-3.76	6.51	21.4	19.4	30.7	3.43	12.2	-2.97
CCn1ccnc1CN1CCCN(C(=O)Cc2ccc(C)nc2)CC1	-2.41	5.2	1.82	5.72	3.18	2.45	3.16	10.4	-0.845	6.49	-0.952	0	-16.3
Fc1cnc(N2CCO[C@H]3CN(CC4CCCC4)C[C@H]32)nc1	-2.09	21.3	-4.57	-6.38	-0.399	3.48	-60	3.93	-7.5	-12.1	3.12	2.5	-13.4
Cc1cc(CN2CC[C@H]3C[C@H](C)O[C@@H]3C2)no1	-1.91	18.9	-4.38	-0.664	-1.18	3.23	5.41	9.96	17.4	-1.03	7.57	17.9	1.93
O=C(Cc1csc(-c2ccco2)n1)N1CCN(CCO)CC1	0.294	1.27	-0.16	8.43	2.75	0.308	8.39	5.49	11.1	-23.6	3.12	5.06	-4.16
CN(C)C(=O)COC[C@H]1CC[C@@H]2[C@@H](CCN2Cc2ccccn2)O1	1.44	2.7	-8.07	-3.81	1.03	4.1	2.5	8.88	-3.32	-6.42	-14.8	3.66	-2.81
O=C(c1ccsc1)N1CCN2C[C@H](OCc3cccnc3)C[C@H]2C1	-4.24	10.7	-1.78	8.09	-1.36	-4.53	3.96	11.5	8.09	1.7	1.06	-8.97	-3.5
CCN(Cc1cccnc1)CC1CCCO1 (stereo not given)	-3.64	0	6.87	-3.71	-1.05	-5.88	-6.82	1.77	3.09	-16.3	2.15	2.5	-3.4
